Assay results reported in ChEMBL document CHEMBL3988442, “University of Dundee, Small-Polar-MMV Screening Library” (2021).
For some assays here: Entries with a potency or affinity are not part of this list.

Columns and labels:
Set-up in all cases: scale not given: direction of the effect not stated beside the values
[1] = target: Protein translocase subunit SecA (Escherichia coli (strain K12)) (UniProt P10408); test: Assay to Identify E. coli SecA ATPase Inhibitors; format: functional; details: 30 µM
Protein translocase subunit SecA (Escherichia coli (strain K12)), sequence (P10408 whole entry): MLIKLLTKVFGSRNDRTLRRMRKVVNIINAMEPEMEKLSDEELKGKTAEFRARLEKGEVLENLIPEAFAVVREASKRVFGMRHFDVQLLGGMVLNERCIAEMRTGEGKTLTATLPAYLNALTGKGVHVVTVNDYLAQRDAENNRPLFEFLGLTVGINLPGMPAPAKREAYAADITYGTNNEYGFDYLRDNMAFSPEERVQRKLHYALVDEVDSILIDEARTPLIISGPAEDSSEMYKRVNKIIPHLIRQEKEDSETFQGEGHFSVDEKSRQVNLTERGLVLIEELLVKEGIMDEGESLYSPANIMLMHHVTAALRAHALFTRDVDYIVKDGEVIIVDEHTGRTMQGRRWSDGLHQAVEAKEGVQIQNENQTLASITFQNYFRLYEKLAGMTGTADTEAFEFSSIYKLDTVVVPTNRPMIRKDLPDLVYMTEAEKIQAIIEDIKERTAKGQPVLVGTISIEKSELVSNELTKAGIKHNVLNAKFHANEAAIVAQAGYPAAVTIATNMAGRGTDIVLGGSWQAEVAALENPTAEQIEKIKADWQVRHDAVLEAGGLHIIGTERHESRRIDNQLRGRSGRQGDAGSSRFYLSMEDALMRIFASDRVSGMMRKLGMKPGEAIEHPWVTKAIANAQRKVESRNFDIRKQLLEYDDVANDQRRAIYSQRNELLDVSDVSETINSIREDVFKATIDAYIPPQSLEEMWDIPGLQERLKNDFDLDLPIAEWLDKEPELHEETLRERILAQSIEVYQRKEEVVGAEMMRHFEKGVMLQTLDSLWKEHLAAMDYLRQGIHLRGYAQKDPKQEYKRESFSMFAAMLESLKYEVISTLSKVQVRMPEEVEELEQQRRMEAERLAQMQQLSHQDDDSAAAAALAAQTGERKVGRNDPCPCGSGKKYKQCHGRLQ

[2] = target: T1, Ubiquitin-activating enzyme e1, putative (Leishmania donovani (strain BPK282A1)) (UniProt E9BSI1); test: Leishmania donovani Ubiquitin Activating Enzyme (LdE1); format: functional; details: 30 µM
T1 sequence (whole entry): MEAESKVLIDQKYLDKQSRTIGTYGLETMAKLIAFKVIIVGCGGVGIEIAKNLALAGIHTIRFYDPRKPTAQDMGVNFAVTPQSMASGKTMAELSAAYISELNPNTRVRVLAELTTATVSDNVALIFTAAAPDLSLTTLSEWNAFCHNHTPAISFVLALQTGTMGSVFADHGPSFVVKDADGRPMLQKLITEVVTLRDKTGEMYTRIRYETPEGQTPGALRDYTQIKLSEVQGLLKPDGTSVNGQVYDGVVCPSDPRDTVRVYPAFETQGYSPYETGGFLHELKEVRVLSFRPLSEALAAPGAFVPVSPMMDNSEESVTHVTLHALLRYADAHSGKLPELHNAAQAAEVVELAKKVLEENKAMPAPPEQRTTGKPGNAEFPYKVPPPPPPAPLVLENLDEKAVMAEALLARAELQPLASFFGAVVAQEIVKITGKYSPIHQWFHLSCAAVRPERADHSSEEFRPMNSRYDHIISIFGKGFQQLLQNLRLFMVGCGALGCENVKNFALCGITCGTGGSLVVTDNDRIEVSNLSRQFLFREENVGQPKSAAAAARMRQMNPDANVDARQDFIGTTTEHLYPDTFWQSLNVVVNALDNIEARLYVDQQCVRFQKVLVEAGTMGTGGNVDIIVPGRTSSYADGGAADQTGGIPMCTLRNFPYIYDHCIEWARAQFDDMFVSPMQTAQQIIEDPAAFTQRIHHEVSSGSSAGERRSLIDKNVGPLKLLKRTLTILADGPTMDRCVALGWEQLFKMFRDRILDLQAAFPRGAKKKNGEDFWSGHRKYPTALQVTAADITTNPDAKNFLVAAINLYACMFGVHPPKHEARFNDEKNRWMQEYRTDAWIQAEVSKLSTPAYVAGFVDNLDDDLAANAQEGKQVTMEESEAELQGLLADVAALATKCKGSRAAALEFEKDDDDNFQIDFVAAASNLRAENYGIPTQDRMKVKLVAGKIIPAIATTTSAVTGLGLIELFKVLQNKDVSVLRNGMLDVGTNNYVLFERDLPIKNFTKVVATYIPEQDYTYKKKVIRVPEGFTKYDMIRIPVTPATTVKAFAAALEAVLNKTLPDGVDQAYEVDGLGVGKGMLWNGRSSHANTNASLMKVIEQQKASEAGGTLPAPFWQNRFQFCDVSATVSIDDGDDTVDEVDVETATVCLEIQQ

[3] = target: AMP-activated protein kinase, AMPK (Homo sapiens) (UniProt P54646+O43741+P54619+Q9UGJ0+Q9Y478+Q13131+Q9UGI9); test: AMP-dependent Kinase enzyme assay. An in vitro enzyme assay that detects ADP turnover that is directly proportional to AMPK activity. This uses naive AMPK that is activated during the assay with MK-8722; format: functional; details: 30 µM
[4] = target: Sialic acid-binding Ig-like lectin 9 (Homo sapiens) (UniProt Q9Y336); test: Hs-Siglec9 ALPHAscreen SOP 20170721; details: 10 µM
Sialic acid-binding Ig-like lectin 9 (Homo sapiens), sequence (Q9Y336 whole entry): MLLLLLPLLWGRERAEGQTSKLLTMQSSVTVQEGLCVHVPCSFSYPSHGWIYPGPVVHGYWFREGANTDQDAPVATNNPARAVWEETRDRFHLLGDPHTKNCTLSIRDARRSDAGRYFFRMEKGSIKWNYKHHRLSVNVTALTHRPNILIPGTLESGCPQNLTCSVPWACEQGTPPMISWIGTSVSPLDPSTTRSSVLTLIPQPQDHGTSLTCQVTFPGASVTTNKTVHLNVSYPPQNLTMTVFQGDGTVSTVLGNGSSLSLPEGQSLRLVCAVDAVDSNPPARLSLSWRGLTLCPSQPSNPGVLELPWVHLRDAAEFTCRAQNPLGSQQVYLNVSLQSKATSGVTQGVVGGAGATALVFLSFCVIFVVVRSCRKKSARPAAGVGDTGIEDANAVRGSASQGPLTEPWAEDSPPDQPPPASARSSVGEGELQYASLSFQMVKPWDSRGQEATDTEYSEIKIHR

Trypanosoma cruzi = test: Trypanosoma cruzi phosphomannomutase and mannose-1-phosphate guanylyltransferase assay; format: functional; details: 10 µM
[5] = target: T2, Arginase-2, mitochondrial (Homo sapiens) (UniProt P78540); test: in vitro enzyme assay to detect the production of urea directly proportional to the activity of Arginase II; format: functional; details: 33.3 µM; further: in the data most compounds retested in dose-response had high values
T2 sequence (whole entry): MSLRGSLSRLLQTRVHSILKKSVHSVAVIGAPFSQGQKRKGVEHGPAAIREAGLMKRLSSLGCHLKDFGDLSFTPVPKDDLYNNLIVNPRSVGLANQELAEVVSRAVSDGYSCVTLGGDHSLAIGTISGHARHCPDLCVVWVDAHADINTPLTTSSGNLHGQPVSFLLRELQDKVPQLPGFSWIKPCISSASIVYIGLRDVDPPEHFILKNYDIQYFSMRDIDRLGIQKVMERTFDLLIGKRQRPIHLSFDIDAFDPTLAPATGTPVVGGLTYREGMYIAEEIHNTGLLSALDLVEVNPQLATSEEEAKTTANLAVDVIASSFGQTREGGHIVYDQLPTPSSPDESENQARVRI

[6] = target: T3, Proteasome subunit beta (Trypanosoma cruzi) (UniProt O96673); test: Trypanosoma cruzi proteasome chymotrypsin-like activity (TcProtChymo) assay.; further: in the data most compounds retested in dose-response had high values; format: functional; details: 9.37 µM
T3 sequence (whole entry): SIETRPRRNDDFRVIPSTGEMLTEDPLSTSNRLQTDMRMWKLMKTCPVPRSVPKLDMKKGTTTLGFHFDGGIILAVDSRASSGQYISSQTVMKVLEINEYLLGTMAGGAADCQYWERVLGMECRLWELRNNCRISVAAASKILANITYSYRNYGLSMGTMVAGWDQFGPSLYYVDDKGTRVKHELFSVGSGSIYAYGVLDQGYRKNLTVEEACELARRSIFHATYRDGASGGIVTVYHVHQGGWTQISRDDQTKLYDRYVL

Homo sapiens = organism: Homo sapiens; test: To identify inhibition of the IFN signalling (Jak-Stat) pathway via expression of an eGFP reporter gene under the control of an IFN-stimulated response element (ISRE) containing MxA promoter.; format: functional; details: 30 µM
[7] = target: T4, Tyrosyl-tRNA synthetase, putative (Trypanosoma cruzi (strain CL Brener)) (UniProt Q4DSP6); test: Trypanosoma cruzi tyrosyl tRNA synthetase (TcYRS) _High Tyrosine SOP; format: functional; details: 30 µM; further: in the data most compounds retested in dose-response had high values
T4 sequence (whole entry): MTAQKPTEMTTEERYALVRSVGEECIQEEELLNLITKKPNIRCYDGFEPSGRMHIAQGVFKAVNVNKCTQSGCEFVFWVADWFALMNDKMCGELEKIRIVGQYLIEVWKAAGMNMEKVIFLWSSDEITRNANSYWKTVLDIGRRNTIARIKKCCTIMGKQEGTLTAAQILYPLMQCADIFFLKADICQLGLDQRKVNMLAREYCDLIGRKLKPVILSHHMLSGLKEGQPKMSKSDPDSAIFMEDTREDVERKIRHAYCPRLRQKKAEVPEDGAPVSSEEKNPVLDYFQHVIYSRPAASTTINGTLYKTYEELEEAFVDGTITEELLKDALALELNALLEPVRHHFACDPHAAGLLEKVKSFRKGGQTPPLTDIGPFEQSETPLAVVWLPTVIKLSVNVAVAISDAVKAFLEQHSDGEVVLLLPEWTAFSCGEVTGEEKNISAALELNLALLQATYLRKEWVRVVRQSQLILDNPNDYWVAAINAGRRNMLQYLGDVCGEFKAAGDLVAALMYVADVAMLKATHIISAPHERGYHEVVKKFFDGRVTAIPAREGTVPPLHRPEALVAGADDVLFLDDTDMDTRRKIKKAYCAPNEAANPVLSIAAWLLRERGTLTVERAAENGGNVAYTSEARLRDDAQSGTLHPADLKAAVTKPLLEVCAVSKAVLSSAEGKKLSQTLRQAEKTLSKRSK

[8] = target: T4, Tyrosyl-tRNA synthetase, putative (Trypanosoma cruzi (strain CL Brener)); test: Trypanosoma cruzi tyrosyl tRNA synthetase (TcYRS) SOP; format: functional; details: 30 µM
[9] = target: Chromo domain-containing protein 1 (Saccharomyces cerevisiae (strain ATCC 204508 / S288c) (Baker's yeast)) (UniProt P32657); test: ScCHD-1 Enzyme Inhibition Assay; format: functional; details: 30 µM; further: in the data most compounds retested in dose-response had high values
Chromo domain-containing protein 1 (Saccharomyces cerevisiae (strain ATCC 204508 / S288c) (Baker's yeast)), sequence (P32657 whole entry, the tested form may be a part): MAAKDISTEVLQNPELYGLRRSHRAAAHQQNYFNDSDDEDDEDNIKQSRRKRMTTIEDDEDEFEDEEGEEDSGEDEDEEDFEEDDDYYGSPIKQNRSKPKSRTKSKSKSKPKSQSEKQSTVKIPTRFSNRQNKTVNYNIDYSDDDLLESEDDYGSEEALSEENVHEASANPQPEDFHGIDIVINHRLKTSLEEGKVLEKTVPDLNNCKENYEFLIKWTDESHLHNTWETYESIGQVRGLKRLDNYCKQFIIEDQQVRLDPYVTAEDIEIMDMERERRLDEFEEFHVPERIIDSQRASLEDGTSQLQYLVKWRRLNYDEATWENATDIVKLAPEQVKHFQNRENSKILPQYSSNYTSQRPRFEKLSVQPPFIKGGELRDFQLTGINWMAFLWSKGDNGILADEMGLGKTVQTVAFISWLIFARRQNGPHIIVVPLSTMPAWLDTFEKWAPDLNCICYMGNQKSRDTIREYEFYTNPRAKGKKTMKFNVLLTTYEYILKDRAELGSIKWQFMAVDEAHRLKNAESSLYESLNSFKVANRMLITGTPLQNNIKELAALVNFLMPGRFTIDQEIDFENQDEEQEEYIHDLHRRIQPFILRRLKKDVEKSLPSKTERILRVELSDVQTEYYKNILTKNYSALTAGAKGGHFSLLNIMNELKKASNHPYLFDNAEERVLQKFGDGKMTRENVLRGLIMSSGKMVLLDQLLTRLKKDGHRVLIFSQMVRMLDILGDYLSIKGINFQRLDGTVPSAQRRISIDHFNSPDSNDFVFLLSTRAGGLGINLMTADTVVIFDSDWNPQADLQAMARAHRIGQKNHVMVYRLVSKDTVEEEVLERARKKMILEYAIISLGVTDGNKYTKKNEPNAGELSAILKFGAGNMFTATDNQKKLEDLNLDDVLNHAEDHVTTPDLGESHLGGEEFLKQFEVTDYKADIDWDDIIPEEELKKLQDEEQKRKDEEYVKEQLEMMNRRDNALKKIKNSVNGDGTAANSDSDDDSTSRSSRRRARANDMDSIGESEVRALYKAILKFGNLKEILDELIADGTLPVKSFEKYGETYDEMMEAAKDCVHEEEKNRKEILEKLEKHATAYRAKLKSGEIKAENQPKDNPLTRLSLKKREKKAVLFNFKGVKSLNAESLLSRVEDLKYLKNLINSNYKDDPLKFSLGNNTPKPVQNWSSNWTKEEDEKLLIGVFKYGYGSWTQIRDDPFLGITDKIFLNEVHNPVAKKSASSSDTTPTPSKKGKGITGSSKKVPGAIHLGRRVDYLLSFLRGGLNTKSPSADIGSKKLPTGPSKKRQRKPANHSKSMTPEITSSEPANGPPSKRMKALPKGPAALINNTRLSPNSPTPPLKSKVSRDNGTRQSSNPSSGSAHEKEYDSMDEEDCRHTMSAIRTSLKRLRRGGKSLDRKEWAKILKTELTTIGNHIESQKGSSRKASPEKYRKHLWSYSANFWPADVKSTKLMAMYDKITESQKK

Row | SMILES | Percent Effect [1] | Percent Effect [2] | Percent Effect [3] | Percent Effect [4] | Percent Effect (Trypanosoma cruzi) | Percent Effect [5] | Percent Effect [6] | Percent Effect (Homo sapiens) | Percent Effect [7] | Percent Effect [8] | Percent Effect [9]
1 | O=C(Nc1cccc(CNCc2cccs2)c1)C1CCCC1 | -4.41% | 13.2% | -0.852% | -3.26% | 2.15% | -2.16% | 2.45% | 3.75% | 6.4% | 18.5% | -4.46%
2 | CC(C)N(C)CCCNC(=O)c1cnc(-c2ccccc2)nc1 | -6.93% | 21.6% | 1.03% | 23.6% | 6.75% | 7.2% | 8.67% | -4.42% | 4.3% | 18.5% | -10.6%
3 | O=C(Cc1ccc2c(c1)OCCO2)NCCc1nnc2n1CCC2 | -2.17% | 24.3% | 22.3% | -3.07% | 3.87% | -7.62% | 10.8% | 2.82% | 4.43% | 18.5% | -9.97%
4 | CC(O)CN1CCN(C(=O)c2ccc(N(C)C)nn2)CC1 (configuration not stated) | -4.58% | 10.4% | -1.75% | 11.7% | 3.93% | 4.27% | 1.18% | 17.9% | 3.88% | 12.2% | -9.31%
5 | Cc1ccc(C)c(-n2ccc3nc(N4CCCC4)ncc3c2=O)c1 | -0.118% | -6.67% | 21.7% | 3.47% | -2.16% | -6.16% | -2.96% | -1.59% | 3.17% | -5.13% | -0.262%
6 | O=C(c1ccccn1)N1CCn2cnc(COCC3CC3)c2C1 | -2.21% | 0% | 3.19% | 4.7% | -2.86% | 3.23% | 9.57% | -0.697% | -10.6% | -16.7% | -11%
7 | O=C(c1ccsc1)N1CCc2c(COCc3ccncc3)cncc2C1 | 0.395% | -8.22% | 0.499% | 1.44% | -0.397% | 1.2% | 10% | 3.9% | 3.12% | 3.7% | -0.158%
8 | CC(C)CNC(=O)NC(=O)CNc1ccccc1SCC(C)C#N (configuration not stated) | -5.8% | 11% | 6% | 16.8% | 1.37% | 6.82% | 9.41% | 11.3% | 0% | 12.5% | -5.23%
9 | Cc1nc(C)n(CC2CCCN2CC(=O)NCCc2ccccc2)n1 (configuration not stated) | 0.351% | 0% | 2.9% | 4.24% | 1.37% | 1.36% | 12.4% | -18.8% | 1.07% | 2.5% | -5.02%
10 | CCc1c(C(=O)NCC2CCS(=O)(=O)C2)cnn1-c1ccc(C)cc1 (configuration not stated) | -3.51% | 17.7% | -2.2% | -1.25% | 2.74% | 4.94% | 2.54% | 5.86% | 5.42% | 21.5% | -6.44%
11 | Cc1ccc(CNC(CN2CCN(C)CC2)c2ccccc2)cc1 (configuration not stated) | -5.66% | 8.11% | -8.66% | -0.353% | -2.05% | -1.74% | 7.64% | 13.4% | 3.23% | 8.64% | -3.22%
12 | Cc1nc(C)n(C2CCCN(C(=O)Cc3cccnc3)C2)n1 (configuration not stated) | -6.21% | 5.41% | 2.37% | -1.07% | 0.586% | 2.5% | 6.17% | -10.7% | 5.94% | 11% | -2.33%
13 | CCNC(=O)c1cnc(Cc2ccc(F)cc2)s1 | -3.2% | -2.67% | 3.74% | 1.03% | -1.27% | 4.17% | 8.72% | 14.1% | 3.83% | 8.64% | -2.95%
14 | Cc1c(C(=O)NCC2CCCO2)nnn1-c1cccc2c1CCN(C)C2 (configuration not stated) | -7.71% | 2.63% | -11.9% | -4.47% | -1.27% | 2.37% | 6.42% | 27.2% | -1.06% | -2.6% | 88%
15 | Cc1cnn(CC2CN(CCS(=O)(=O)c3ccccc3)CCO2)c1 (configuration not stated) | -8.49% | 0% | 0.043% | -0.479% | -2.25% | -0.248% | 5.41% | 12.1% | 5.38% | 1.24% | -5.16%
16 | CC(=O)N1CCN(C(=O)C(C)n2cncn2)CC1 (configuration not stated) | -3.75% | 8.86% | 5.62% | 3.27% | 1.13% | -1.5% | 10.3% | 1.42% | 5.21% | 12.7% | -21.9%
17 | Cc1ccc(N2CCCN(C(=O)C3(C#N)CCCCC3)CC2)nn1 | -6.11% | 5.26% | -4.48% | 3.79% | 6.39% | 1.53% | 0.668% | -2.34% | 5.39% | 0% | -14.5%
18 | CCC(CNC(=O)c1ccc(=O)[nH]n1)N1CCc2ccccc2C1 (configuration not stated) | 0.395% | 13.5% | -10.4% | 10.4% | 3.48% | 11.4% | 17.9% | 2.58% | 7.94% | 12.2% | -3.16%
19 | CN(C)C(C)(C)CNC(=O)C(C)(C)c1ccccc1F | -0.22% | 9.72% | -4.87% | 4.5% | -4.18% | -0.442% | 13.2% | 17.2% | 4.21% | -2.56% | 105%
20 | COCCN(C)C[C@@H]1CN(C(=O)c2ccoc2)C[C@@H]1CO | -3.19% | 2.7% | -0.15% | 1.89% | 6.56% | -1.43% | 5.34% | 4.14% | 6.88% | 9.76% | -2.44%
21 | CC(C)N1CCC(Cc2cnc(-c3cccc(C(=O)O)c3)cn2)C1 (configuration not stated) | -3.78% | 1.35% | 12.1% | 1.95% | 1.19% | 1.62% | -3.59% | 7.71% | 0% | 9.09% | 5.67%
22 | c1nc2c(c(C3CC3)n1)CCN(Cc1ccoc1)CC2 | 0.0846% | 19.2% | -4.87% | 5.4% | 5.56% | -0.798% | 6.59% | 5.88% | 8.33% | 23.5% | -3.03%
